Screening data: PubChem, National Center for Advancing Translational Sciences (NCATS)
Hits are enriched below; roughly 11% of the tested compounds scored in any of these assays.
KDM4E inh: inhibitors of human JMJD2E histone demethylase; B2RXH2; JMJD2E catalytic domain, FDH-coupled NADH fluorescence (FDH is formaldehyde dehydrogenase); Potency, µM (doses to about 57.1 µM), actives largely listed as inhibitors; 230,000 compounds, 1.6% hits; AID 2147; note: nearly all actives have a fitted effect of over 50% in size
ALDH1A1 block: inhibitors of human aldehyde dehydrogenase 1A1; P00352; Purified ALDH1A1, NADH fluorescence, propionaldehyde substrate; Potency, µM (top dose mostly 75.3 µM), most hits filed as inhibitors; 220,000 compounds, 7.3% hits; AID 1030
PNC inhibitor: inhibitors of perinucleolar compartment assembly; PC3M PTB-GFP, PNC prevalence imaging, 16 h; hits give low values; activity change (PNC), negative = inhibition, % at 10 µM; 140,000 compounds, 3.1% hits;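 active = readout at or below -70, meaning at least 70% loss of cells showing the perinucleolar compartment, a nuclear body marking cancer cells; inconclusive = readout between -30 and a set limit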
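Read-out is percentage of cells bearing a perinucleolar compartment, from automated 20x imaging of fixed, Hoechst-stained PC3M PTB-GFP cells. Cells were seeded 4 h, then exposed 16 h to compound (23 nl of library stock) in duplicate plates.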
HPGD block: HPGD (human) dehydrogenase inhibition; purified HPGD, NADH fluorescence kinetic, PGE2 substrate; Potency, µM, hits mostly inhibitors; 150,000 compounds, 4.3% hits
Target sequence (P15428 whole entry, looked up): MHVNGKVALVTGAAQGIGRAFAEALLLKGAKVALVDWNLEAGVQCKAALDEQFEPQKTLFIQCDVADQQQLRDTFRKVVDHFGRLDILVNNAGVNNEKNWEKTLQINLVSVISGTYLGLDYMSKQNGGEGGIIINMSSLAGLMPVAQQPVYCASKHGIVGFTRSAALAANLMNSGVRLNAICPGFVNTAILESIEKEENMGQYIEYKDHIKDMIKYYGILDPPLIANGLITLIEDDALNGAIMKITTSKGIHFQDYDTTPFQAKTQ
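NADH formation kinetics: reaction with 30 uM PGE2 and 1 mM NAD+ (final), 20 nM enzyme, Tris-HCl pH 8 with Tween 20, after 15 min compound preincubation at room temperature. Fluorescence change, last versus first of five reads.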
A number is an active result; n = inactive; u = inconclusive; x = not tested or not shown; [ ] = dose if it differs, or a comment. Unless noted, calls come from the whole dose curve; as a rule, active = well fitted inhibition curve with a large enough effect (not every such curve was filed as active); inconclusive = small, poorly fitted or top-dose-only effect, or another doubt; inactive = no such curve, though single readings can be large or run the other way.

SMILES	KDM4E inh	ALDH1A1 block	PNC inhibitor	HPGD block
CCOC(=O)OCC1OC(C#Cc2ccccc2)C=CC1OC(=O)OCC (stereo not given)	x	3.5µM	x	x
N#CCCN(CCN1CCCC1)S(=O)(=O)c1ccc(-c2ccc([N+](=O)[O-])cc2)cc1	n	u	x	x
O=S1(=O)N[C@H]2CC[C@@H]3NS(=O)(=O)N[C@H]4CC[C@H](N1)N4S(=O)(=O)N23	x	n[13.5 µM]	x	n
CC1CCC2C(=O)N3C(CCC(C)C3c3ccccc3Br)C(=O)N2C1c1ccc(C#CCN(C)C)cc1 (stereo not given)	x	3.5µM	x	x
CCC(C)/C(C)=N/NC(=O)CSc1nc2ccccc2[nH]1 (stereo not given)	n	n	x	x
CCN1C(=O)c2cccc3c(S(=O)(=O)Nc4c(C)n(C)n(-c5ccccc5)c4=O)ccc1c23	n	14µM	u	n
CCC(C(=O)NCc1ccncc1)c1ccccc1 (stereo not given)	n	n	x	x
COc1ccc(Cc2nnc(N/N=C/c3ccc(O)cc3)[nH]c2=O)cc1OC	14µM	n	u	n
COc1cc2c(cc1OC)CN(C(=O)CSc1nc3[nH]ncc3c(=O)n1-c1ccccc1)CC2	n	28µM	n	n
CC(C)(C)c1ccc(OCC2CO2)cc1 (stereo not given)	x	n	x	n
Cc1ccc(-c2cc(C(=O)NCc3cnn(C)c3C)c3cc(Br)ccc3n2)cc1	n	n	n	n
O=C(COc1ccc(F)cc1)NNC(=O)c1cc2ccccc2oc1=O	u	n	-88	n
